# Source: PubChem BioAssay (National Center for Advancing Translational Sciences (NCATS))
# ELG1 genotox: genotoxicity induction in ELG1-luciferase HEK293T cells | HEK293T ELG1-luciferase reporter, luminescence, 16 h | Potency, µM (doses to about 46 µM), without a hit: top-dose activity change, positive = activation, hits mostly activators | hit rate 1.3% among 330,000; note: % of control where 0% means no effect; nearly all actives have a fitted effect of over 60% in size
#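 Step 1: seed 2,000 HEK293T ELG1-luciferase cells per well. Step 2: add compound or DMSO, incubate 16 hr at 37 °C. Step 3: ONE-Glo, 30 min at room temperature, read luminescence.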
# SMN2 splice up: enhancers of SMN2 splice variant expression | HEK293 SMN2-luciferase splicing reporter, luminescence, 30-36 h | Potency, µM (highest dose often 46.1 µM), without a hit: top-dose activity change, positive = activation, most hits filed as activators | hit rate 2.8% among 210,000; note: % of control where 0% means no effect; nearly all actives have a fitted effect of over 55% in size
#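 HEK293 cells carry an SMN2 […]–luciferase reporter in which exon 7 inclusion puts luciferase in frame. Cells were plated 10-12 h before compound addition, then incubated 30-36 h at 37C. ONE-Glo luminescence was read; sodium butyrate at 4.5 mM final served as control.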
# NPC1 promoter act: activators of NPC1 promoter | AID 485313 | hit rate 2.4% among 320,000 | Potency, µM (doses to about 9.22 µM), inactives show at the top dose activation, hits mostly activators | Huh7 NPC1 promoter luciferase reporter, 24 h; note: % of control where 0% means no effect; nearly all actives have a fitted effect of over 60% in size
#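 Luminescence from an NPC1 promoter-driven luciferase reporter in stably transfected Huh7 cells was measured after 24 h compound treatment at 37 °C, followed by 10 min ambient incubation with luciferase detection reagent.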
# FLuc counter: inhibits or activates purified firefly luciferase, miR-21 counter-screen; P08659; purified FLuc, Km substrates, luminescence inhibition; Potency, µM (doses to about 57.5 µM), for inactives: at the top dose activity change, negative = inhibition, usual class: inhibitors; hit rate 6.9% among 360,000; AID 588342;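 note: plate controls were vehicle for no effect and reference inhibitor for full effect; nearly all actives have a fitted effect of over 55% in size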
# Target sequence (P08659 whole entry, looked up): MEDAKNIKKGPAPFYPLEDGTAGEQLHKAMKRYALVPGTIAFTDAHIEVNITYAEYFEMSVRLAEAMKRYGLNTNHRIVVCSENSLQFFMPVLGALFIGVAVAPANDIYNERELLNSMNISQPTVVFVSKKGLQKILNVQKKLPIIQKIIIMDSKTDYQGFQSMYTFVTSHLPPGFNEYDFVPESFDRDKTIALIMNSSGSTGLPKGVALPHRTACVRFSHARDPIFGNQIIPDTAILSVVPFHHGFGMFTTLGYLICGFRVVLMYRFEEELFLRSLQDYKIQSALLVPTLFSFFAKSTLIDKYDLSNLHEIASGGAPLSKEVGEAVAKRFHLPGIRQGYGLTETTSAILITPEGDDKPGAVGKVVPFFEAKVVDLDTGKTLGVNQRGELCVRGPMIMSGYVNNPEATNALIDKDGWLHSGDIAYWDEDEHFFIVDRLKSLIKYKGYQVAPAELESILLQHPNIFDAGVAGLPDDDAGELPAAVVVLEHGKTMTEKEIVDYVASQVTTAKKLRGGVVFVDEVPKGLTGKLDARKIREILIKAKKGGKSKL
#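 Biochemical qHTS of compounds, final roughly 60 µM downward over six points, against 10 nM purified firefly luciferase using Km concentrations of substrates (10 uM D-luciferin, 10 uM ATP) in Tris acetate pH 7.5 buffer; luminescence output.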
# ELG1 repair inh: inhibitors of ELG1-dependent DNA repair in HEK293T cells. HEK293T ELG1-luciferase reporter, luminescence, 16 h; DNA damage induced by 5-fluorouridine. Potency, µM (top dose mostly 46.1 µM), without a hit: at the highest dose activity change, negative = inhibition, hits mostly inhibitors. hit rate 2.3% among 330,000; note: % is set by controls: 0 for no effect and ±100 for the full control effect; nearly all actives have a fitted effect of over 55% in size
#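 Step one: seed 2,000 cells per well. Step two: pin-transfer compound or DMSO alongside 5-fluorouridine. Step three: incubate 16 hr, 37 °C, 5% CO2. Step four: add ONE-Glo, wait 30 min, read luminescence.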
# Rab9 promoter act: activates the Rab9 promoter | Huh7 Rab9 promoter-luciferase reporter, luminescence, 24 h | Potency, µM (top dose mostly 9.22 µM), inactives show at the top dose activation, negative = inhibition, usual class: activators | hit rate 2.8% among 320,000 | AID 485297; note: % of control where 0% means no effect; nearly all actives have a fitted effect of over 60% in size
#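 Huh7 cells stably carrying a Rab9 promoter-luciferase reporter, 1500 cells per well in OP-MEM I with 10% FBS, treated with compound 24 hours at 37C. Luciferase activity read by luminescence after 10 minutes with Amplite reagent.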
# An asterisk follows results filed as active; ? = inconclusive; · = no result shown; [ ] = remark or other dose. Most compounds without a hit are left out; they make up all but 9.3% or so of the library. Calls come from the whole dose curve; as a rule, active = well fitted curve in the direction sought with a large enough effect; inconclusive = small, poorly fitted or top-dose-only effect, or another doubt; inactive = no such curve, though single readings can be large; an effect the other way counts as inactive or inconclusive. Potency is the fitted concentration of half-maximal effect.
SMILES,ELG1 genotox,SMN2 splice up,NPC1 promoter act,FLuc counter,ELG1 repair inh,Rab9 promoter act
CC(C)(C)c1ccc(OC(=O)c2cccnc2)cc1,2%,12%,-6%,12µM*,0%,-1%
CCN(CC)C(=O)Cc1cc(C(=O)O)c2ccccc2n1,0%,·,2%,4%[2.3 µM],1%,10%
COc1ccc2ccccc2c1/C=N\NC(=O)c1ccc(C)s1,1%,·,3%,12µM*,-13%,-1%
O=C(/C=C/NCC(=O)c1ccccc1)c1ccc(Br)cc1,4%,11%,9%,-17%,?,13%
COc1ccc(-c2nc3sc(CCNC(=O)c4ccco4)c(C)n3n2)cc1,·,·,·,21µM*,·,·
O=C(c1ccc(Br)o1)N1CCc2ccccc21,?,·,2.2µM*,4.8µM*,?,2.5µM*
Nc1cc(N)cc(C(=O)OCC(=O)Nc2cc(S(=O)(=O)N3CCCCC3)ccc2Cl)c1,-6%,-4%,-3%,17µM*,-22%,-2%
CCCN1CCN(c2ncnc3c2nnn3Cc2ccccc2)CC1,6%,-18%,-4%,1%,-19%,-13%
CCCCc1nnc(NC(=O)C2=COCCO2)s1,15µM*,·,2.5µM*,17µM*,?,4.5µM*
O=C(COC(=O)c1cccnc1Cl)Nc1cc(S(=O)(=O)N2CCOCC2)ccc1Cl,-1%,·,-9%,·,-4%,14%
CCC(=O)Nc1cc2nn(-c3ccccc3)nc2cc1Cl,0.52µM*,0.89µM*,0.32µM*,0.67µM*,?,0.28µM*
Cc1ccc2c(COC(=O)c3ccccc3F)cc(=O)oc2c1,2.1µM*,·,?,0.19µM*,?,?
Cc1ccnc(Nc2nc3ccccc3o2)n1,1.2µM*,2.5µM*,?,3µM*,?,0.4µM*
COc1ccc(-c2noc(-c3cccs3)n2)cc1OC,?,·,1.3µM*,2.4µM*,?,1.6µM*
CC(C)(C)c1ccc(-c2nnc(SCCN3C(=O)c4ccccc4C3=O)o2)cc1,-3%,9%,0%,15µM*,-2%,-2%
CC1CCN(C(=O)c2ccc(NC(=O)c3nsc4ccccc34)cc2)CC1,·,·,·,7.6µM*,·,·
Cc1ccc(S(=O)(=O)Nc2cc(C)cn(Cc3ccccc3)c2=O)cc1,-11%,·,2%,2%,?,-3%
CCN(CC(=O)Nc1c(F)cccc1F)C(=O)CNC(=O)c1sc2ccccc2c1Cl,2%,·,-3%,1%,0%,2%
CC1(C)CC(=O)c2c(Cc3ccccc3)n[nH]c2C1,-6%,1%,2%,5%,0%,7%
Cc1nc2oc3ccccc3c(=O)c2cc1C(=O)O,8%,·,2%,-15%,?,-2%[1.84 µM]
Cc1sc(NC(=O)c2oc3ccccc3c2C)c(C#N)c1C,1%,0%,14%,1%,25%,20%
COc1ccc(CCNC(=O)C(=O)NCC2CCCN2S(=O)(=O)c2ccccc2)cc1 (stereo unspecified),-3%,·,3%,?,?,-19%
CC(C)[C@H](NC(=O)C1CCCC1)c1nc2ccccc2[nH]1,1%,13%,0%,0%,?,9%
Cc1ccnc(NC(=O)CNC(=O)c2ccc(Br)o2)c1,16µM*,·,6%,?,?,-7%
Cc1ccsc1C(=O)Nc1nc2ccccc2[nH]1,1.2µM*,·,0.63µM*,1.7µM*,?,0.35µM*
SMILES,ELG1 genotox,SMN2 splice up,NPC1 promoter act,FLuc counter,ELG1 repair inh,Rab9 promoter act
N[C@H](CCC(=O)NCC(=O)O)C(=O)O,·,1%,·,·,·,·
COc1cc(-c2nnc(CSc3nc4ccccc4s3)o2)cc(OC)c1OC,-6%,11%,0%,-2%,12µM*,-4%
Cc1ccc(C(=O)NCCc2csc(C)n2)cc1,18µM*,14µM*,?,9.5µM*,?,3.2µM*
COc1ccc(-n2nnc(-c3nc(-c4cccs4)no3)c2N)cc1,·,·,·,-6%,·,·
CCCC(=O)c1ccc(N2CCN(C(=O)OCC)CC2)c(F)c1,1%,-11%,0%,-12%,-14%,12%
Cc1nn(-c2ccccc2)c(Cl)c1/C=C1\C(=O)N(C)C(=S)N1C,0%,9%,-8%,-3%,?,-2%
COc1ccccc1Nc1ccc(Nc2ccccc2OC)nn1,?,·,?,9.5µM*,?,?
Cc1cc(C)c2nc(N3CCN(C(=O)c4cccs4)CC3)sc2c1,26%,·,-1%,?,?,2%
Cc1ccc(C(=O)Nc2ccc3ncccc3c2)cc1,?,·,?,0.11µM*,?,0.1µM*
C=CCN1c2ccccc2[C@]23C[C@@H](C(=O)OC)N(S(=O)(=O)c4ccc(C#N)cc4)C2=NC(C(=O)OC)=C(C(=O)OC)[C@H]13,·,-1%[9.22 µM],·,·,·,·
COc1ccc(NC(=S)N(CCc2c(C)[nH]c3ccccc23)Cc2cccnc2)cc1,-3%,-4%,0%,3%,-24%,-5%
CC(=O)c1c(C)[nH]c(C(=O)OCC(=O)Nc2cc(Cl)ccc2[N+](=O)[O-])c1C,-6%,·,-2%,-2%,18µM*,-2%
COCCN1C(=O)/C(=C/c2ccc(N3CCCC3)cc2C)SC1=S,3%,·,0%,4.8µM*,5%,20%
O=C(O)c1cccc(NC(=S)NC(=O)c2cccc(OCc3ccccc3)c2)c1,9%,·,25%,19µM*,?,?
CC(=O)c1c2c3c(cccc3n(C)c1=O)C(=O)c1ccccc1-2,-18%,·,-2%,5%,-9%,-6%
COc1ccc(Nc2c(-c3ccc(C)o3)nc3cc(C)ccn23)cc1,·,-4%,·,17µM*,·,·
